Screen size: about 5,500 compounds; about 2,000 (36%) were called active. About 18% were inconclusive and are not listed. Rule as the data show it: active = normalized growth mostly below about 0.91 (no sharp cut-off); inconclusive = no clear call, values can overlap the other calls; inactive = mostly above about 0.92. The list shows a part of the results.
Assay: chemical genetic growth profiling, strain panel (AID 1159580);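 also: tested at 20 µM; growth read once vehicle control cultures reached saturation at 30 °C; 1 = growth at the plate median or of vehicle wells; lower values mean less growth of the strain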
Conditions: growth OD

Measured: normalized growth

CCn1cc(C(=O)O)c(=O)c2cc(F)c(N3CCNCC3)nc21
inactive: S. cerevisiae deletion strains, locus YJR066W, strain TOR1, active compounds read low 0.976 | S. cerevisiae deletion strains, locus YJR075W, strain HOC1, active compounds read low 1.01 | S. cerevisiae deletion strains, locus YKL009W, strain mrt4, active compounds read low 1.01 | S. cerevisiae deletion strains, locus YKL068W, active compounds read low 1.01 | S. cerevisiae deletion strains, locus YKL085W, strain MDH1 (second series), active compounds read low 1.01 | S. cerevisiae deletion strains, locus YKL085W, strain MDH1, active compounds read low 1.01 | S. cerevisiae deletion strains, locus YKL160W, strain elf1, active compounds read low 1 | S. cerevisiae deletion strains, locus YKL190W, strain CNB1, active compounds read low 1.02 | S. cerevisiae deletion strains, locus YKR001C, strain vps1, active compounds read low 1.02 | S. cerevisiae deletion strains, locus YKR026C, strain gcn3, active compounds read low 0.989 | S. cerevisiae deletion strains, locus YKR091W, strain srl3, active compounds read low 0.983 | S. cerevisiae deletion strains, locus YLL001W, strain dnm1, active compounds read low 0.991 | S. cerevisiae deletion strains, locus YLL026W, active compounds read low 0.992 | S. cerevisiae deletion strains, locus YLL041C, strain sdh2, active compounds read low 0.964 | S. cerevisiae deletion strains, locus YLR027C, strain aat2, active compounds read low 0.989 | S. cerevisiae deletion strains, locus YLR039C, strain RIC1, active compounds read low 1.01 | S. cerevisiae deletion strains, locus YLR058C, strain SHM2, active compounds read low 1.02 | S. cerevisiae deletion strains, locus YLR102C, strain apc9, active compounds read low 1.01 | S. cerevisiae deletion strains, locus YLR113W, strain HOG1, active compounds read low 1.08 | S. cerevisiae deletion strains, locus YLR221C, strain rsa3, active compounds read low 0.984 | S. cerevisiae deletion strains, locus YLR258W, strain gsy2, active compounds read low 0.987 | S. cerevisiae deletion strains, locus YLR262C, strain YPT6 (second series), active compounds read low 0.945 | S. cerevisiae deletion strains, locus YLR262C, strain YPT6, active compounds read low 1.03 | S. cerevisiae deletion strains, locus YLR268W, strain sec22, active compounds read low 1.01 | S. cerevisiae deletion strains, locus YLR320W, strain mms22, active compounds read low 0.999 | S. cerevisiae deletion strains, locus YLR330W, strain CHS5, active compounds read low 1.01 | S. cerevisiae deletion strains, locus YLR342W, strain FKS1 (second series), active compounds read low 1.03 | S. cerevisiae deletion strains, locus YLR342W, strain FKS1, active compounds read low 0.981 | S. cerevisiae deletion strains, locus YLR357W, strain rsc2, active compounds read low 0.897 | S. cerevisiae deletion strains, locus YLR370C, strain arc18, active compounds read low 0.975 | S. cerevisiae deletion strains, locus YLR371W, strain rom2, active compounds read low 1.02 | S. cerevisiae deletion strains, locus YLR384C, strain iki3, active compounds read low 0.983 | S. cerevisiae deletion strains, locus YLR418C, strain cdc73, active compounds read low 1.01 | S. cerevisiae deletion strains, locus YML016C, strain PPZ1, active compounds read low 1.01 | S. cerevisiae deletion strains, locus YML032C, strain rad52, active compounds read low 1.02 | S. cerevisiae deletion strains, locus YML120C, strain ndi1, active compounds read low 0.983 | S. cerevisiae deletion strains, locus YML124C, strain tub3, active compounds read low 1.01 | S. cerevisiae deletion strains, locus YMR058W, strain fet3, active compounds read low 0.982 | S. cerevisiae deletion strains, locus YMR078C, strain ctf18, active compounds read low 1 | S. cerevisiae deletion strains, locus YMR125W, strain sto1, active compounds read low 0.973 | S. cerevisiae deletion strains, locus YMR129W, active compounds read low 0.981 | S. cerevisiae deletion strains, locus YMR205C, strain PFK2, active compounds read low 1.01 | S. cerevisiae deletion strains, locus YMR223W, strain ubp8, active compounds read low 1.02 | S. cerevisiae deletion strains, locus YMR231W, strain pep5, active compounds read low 0.991 | S. cerevisiae deletion strains, locus YMR307W, strain GAS1, active compounds read low 1.02 | S. cerevisiae deletion strains, locus YNL067W, strain RPL9B, active compounds read low 1 | S. cerevisiae deletion strains, locus YNL071W, strain lat1, active compounds read low 0.968 | S. cerevisiae deletion strains, locus YNL153C, strain GIM3, active compounds read low 0.99 | S. cerevisiae deletion strains, locus YNL183C, strain NPR1, active compounds read low 0.982 | S. cerevisiae deletion strains, locus YNL209W, strain ssb2, active compounds read low 0.971 | S. cerevisiae deletion strains, locus YNL233W, strain BNI4, active compounds read low 0.978 | S. cerevisiae deletion strains, locus YNL248C, strain rpa49, active compounds read low 0.989 | S. cerevisiae deletion strains, locus YNL250W, strain rad50, active compounds read low 1.03 | S. cerevisiae deletion strains, locus YNL271C, strain bni1, active compounds read low 1.02 | S. cerevisiae deletion strains, locus YNL298W, strain CLA4, active compounds read low 1.01 | S. cerevisiae deletion strains, locus YNL307C, strain MCK1, active compounds read low 1.02 | S. cerevisiae deletion strains, locus YNL322C, strain KRE1 (second series), active compounds read low 0.976 | S. cerevisiae deletion strains, locus YNR049C, strain mso1, active compounds read low 0.981 | S. cerevisiae deletion strains, locus YNR052C, strain pop2, active compounds read low 1.02 | S. cerevisiae deletion strains, locus YOL006C, strain TOP1, active compounds read low 1.02 | S. cerevisiae deletion strains, locus YOL012C, strain htz1 1.02 | S. cerevisiae deletion strains, locus YOL147C, strain pex11, active compounds read low 1.02 | S. cerevisiae deletion strains, locus YOR001W, strain rrp6, active compounds read low 0.987 | S. cerevisiae deletion strains, locus YOR061W, strain CKA2, active compounds read low 1.02 | S. cerevisiae deletion strains, locus YOR069W, strain VPS5, active compounds read low 1.01 | S. cerevisiae deletion strains, locus YOR070C, strain gyp1, active compounds read low 0.993 | S. cerevisiae deletion strains, locus YOR080W, strain dia2, active compounds read low 0.993 | S. cerevisiae deletion strains, locus YOR083W, strain WHI5, active compounds read low 0.99 | S. cerevisiae deletion strains, locus YOR106W, strain vam3, active compounds read low 0.988 | S. cerevisiae deletion strains, locus YOR136W, strain idh2, active compounds read low 1.01 | S. cerevisiae deletion strains, locus YOR144C, strain elg1, active compounds read low 1.01 | S. cerevisiae deletion strains, locus YOR184W, strain ser1, active compounds read low 1.02 | S. cerevisiae deletion strains, locus YOR231W, strain MKK1, active compounds read low 1.05 | S. cerevisiae deletion strains, locus YOR265W, strain rbl2, active compounds read low 0.986 | S. cerevisiae deletion strains, locus YOR270C, strain vph1, active compounds read low 0.991 | S. cerevisiae deletion strains, locus YOR290C, strain snf2, active compounds read low 0.961 | S. cerevisiae deletion strains, locus YOR316C, strain cot1, active compounds read low 1.02 | S. cerevisiae deletion strains, locus YPL051W, strain arl3, active compounds read low 0.994 | S. cerevisiae deletion strains, locus YPL078C, strain atp4, active compounds read low 0.984 | S. cerevisiae deletion strains, locus YPL106C, strain sse1, active compounds read low 0.947 | S. cerevisiae deletion strains, locus YPL240C, strain hsp82, active compounds read low 0.977 | S. cerevisiae deletion strains, locus YPL241C, strain CIN2, active compounds read low 1.01 | S. cerevisiae deletion strains, locus YPL256C, strain CLN2, active compounds read low 1.04 | S. cerevisiae deletion strains, locus YPR119W, strain clb2, active compounds read low 1.01 | S. cerevisiae deletion strains, locus YPR141C, strain kar3, active compounds read low 1.01 | S. cerevisiae deletion strains, locus YPR163C, strain tif3, active compounds read low 1.03 | S. cerevisiae deletion strains, locus YPR167C, strain met16, active compounds read low 1.01 | S. cerevisiae deletion strains, strain wtn01, active compounds read low 1.01 | S. cerevisiae strains, strain wild type, active compounds read low 1.02
